Laboratory results published in PubChem BioAssay (NCATS).
Inconclusive results are not listed. The source made the active and inactive calls. The call rests on the fitted dose curve; in most records, active means well fitted curve in the direction sought with a large enough effect; inconclusive means small, poorly fitted or top-dose-only effect, or another doubt; inactive means no such curve, though single readings can be large; an effect the other way counts as inactive or inconclusive.

Experiments:
CRL-7250 = normal cell line; test: Cytotoxic Profiling of Annotated Libraries Using Quantitative High-Throughput Screening (AID 1296008); conditions: Five cell lines viability, CellTiter-Glo ATP luminescence, 48-72 h; max response: stronger effect = lower value; further: nearly all actives have a fitted effect of over 60% in size; on max response: on the % scale 0 is the no-effect control and ±100 the full control effect
In short: (§1)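 Cells exposed to compounds for 48 or 72 hr at 37 degrees Celsius. Viability read as ATP-coupled luminescence with CellTiter-Glo after 10 min at room temperature.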

HEK293 = test: as above; conditions: Five cell lines viability, CellTiter-Glo ATP luminescence, 48-72 h; max response: stronger effect = lower value
In short: as §1

HaCat [1] = test: as above; conditions: Five cell lines viability, CellTiter-Glo ATP luminescence, 48-72 h; max response: stronger effect = lower value
In short: as §1

KB-3-1 = test: as above; conditions: Five cell lines viability, CellTiter-Glo ATP luminescence, 48-72 h; max response: stronger effect = lower value
In short: as §1

NIH3T3 [2] = test: as above; conditions: Five cell lines viability, CellTiter-Glo ATP luminescence, 48-72 h; max response: stronger effect = lower value
In short: as §1

HACAT [3] = test: qHTS assay to identify novel small-molecules to repurpose for Merkel cell carcinoma treatment (AID 1296009); conditions: MCC and control cell lines, CellTiter-Glo viability, 72 h; at 44.8 µM (top of the series) unless noted; further: nearly all actives have a fitted effect of over 60% in size
In short: (§2)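 Dose-response viability screen; 72 hr exposure at 37 degree celsius; CellTiter-Glo added, 10 min room temperature, luminescence read; RLUs scaled between no-cell and DMSO wells.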

NIH3T3 [4] = test: as above; conditions: MCC and control cell lines, CellTiter-Glo viability, 72 h; at 44.8 µM (top of the series) unless noted
In short: as §2

C33A = test: Primary qHTS to identify gynecologic anti-cancer compounds using libraries of approved drugs and bioactive compounds (AID 1345084); conditions: Gynecologic cancer cell panel viability, ATPlite luminescence, 48 h; series mostly up to 57.5 µM; further: on the % scale 0 is the no-effect control and ±100 the full control effect; nearly all actives have a fitted effect of over 55% in size
In short: (§3)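 Cells, 1,000 per well, were allowed to settle for 16 h at 37 C before compound addition. Five concentrations were tested for 48 h, and viability was read by ATPlite luminescence after 15 min at room temperature.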

CAOV3 = test: as above; conditions: Gynecologic cancer cell panel viability, ATPlite luminescence, 48 h; series mostly up to 57.5 µM
In short: as §3

CASKI = test: as above; conditions: Gynecologic cancer cell panel viability, ATPlite luminescence, 48 h; series mostly up to 57.5 µM
In short: as §3

Es-2 = test: as above; conditions: Gynecologic cancer cell panel viability, ATPlite luminescence, 48 h; series mostly up to 57.5 µM
In short: as §3

HeLa = test: as above; conditions: Gynecologic cancer cell panel viability, ATPlite luminescence, 48 h; series mostly up to 57.5 µM
In short: as §3

Hek293T = test: as above; conditions: Gynecologic cancer cell panel viability, ATPlite luminescence, 48 h, control line for the selectivity index; series mostly up to 57.5 µM
In short: as §3

JEG-3 = test: as above; conditions: Gynecologic cancer cell panel viability, ATPlite luminescence, 48 h; series mostly up to 57.5 µM
In short: as §3

O=C(c1ccc(Cl)c([N+](=O)[O-])c1)N1CCN(c2ccccc2F)CC1
inactive: max response (CRL-7250) -5.45% | max response (HEK293) 0.0452% | outcome (HaCat [1]) | outcome (KB-3-1) | outcome (NIH3T3 [2]) | outcome (HACAT [3]) | outcome (NIH3T3 [4]) | Potency (C33A) | Potency (CAOV3) | outcome (CASKI) | Potency (Es-2) | Potency (HeLa) | Potency (Hek293T) | Potency (JEG-3)

COc1cc(C2CC(=O)Nc3c2cc(Br)c2ccccc32)cc(OC)c1OC (stereo not given)
inactive: outcome (CRL-7250) | max response (HEK293) 1.49% | outcome (HaCat [1]) | outcome (KB-3-1) | outcome (NIH3T3 [2]) | outcome (HACAT [3]) | outcome (NIH3T3 [4]) | Potency (C33A) | Potency (CAOV3) | outcome (CASKI) | Potency (Es-2) | Potency (HeLa) | Potency (Hek293T) | Potency (JEG-3)

COc1cc(CC2COC(c3ccc(OC4OC(CO)C(O)C(O)C4O)c(OC)c3)C2CO)ccc1O (stereo not given)
inactive: outcome (CRL-7250) | max response (HEK293) 0.464% | outcome (HaCat [1]) | outcome (KB-3-1) | outcome (NIH3T3 [2]) | outcome (HACAT [3]) inactive [at 17.4 µM] | outcome (NIH3T3 [4]) inactive [at 17.4 µM] | Potency (C33A) | Potency (CAOV3) | outcome (CASKI) | Potency (Es-2) | Potency (HeLa) | Potency (Hek293T) | Potency (JEG-3)

C/C(=C\C(=O)C[C@@]12C(=O)O[C@]3(C)CC[C@H]1C[C@H]23)C(N)=O
inactive: max response (CRL-7250) -61.5% | max response (HEK293) -18.5% | outcome (HaCat [1]) | outcome (KB-3-1) | outcome (NIH3T3 [2]) | outcome (HACAT [3]) | outcome (NIH3T3 [4]) | Potency (C33A) | Potency (CAOV3) | outcome (CASKI) | Potency (Es-2) | Potency (HeLa) | Potency (Hek293T) | Potency (JEG-3)

C/C=C1\[C@H](O[C@@H]2O[C@H](CO)[C@@H](O)[C@H](O)[C@H]2O)OC=C(C(=O)O)[C@H]1CC(=O)OCCc1ccc(O)cc1
inactive: max response (CRL-7250) -6.03% | max response (HEK293) -5.51% | outcome (HaCat [1]) | max response (KB-3-1) -0.266% | outcome (NIH3T3 [2]) | outcome (HACAT [3]) inactive [at 17.4 µM] | outcome (NIH3T3 [4]) inactive [at 17.4 µM] | Potency (C33A) | Potency (CAOV3) | outcome (CASKI) | Potency (Es-2) | Potency (HeLa) | Potency (Hek293T) | Potency (JEG-3)

CC(=O)OCC(Cc1ccccc1)NC(=O)C(Cc1ccccc1)NC(=O)c1ccccc1 (stereo not given)
inactive: outcome (CRL-7250) | max response (HEK293) -2.31% | outcome (HaCat [1]) | max response (KB-3-1) -0.456% | outcome (NIH3T3 [2]) | outcome (HACAT [3]) inactive [at 17.4 µM] | outcome (NIH3T3 [4]) inactive [at 17.4 µM] | Potency (C33A) | Potency (CAOV3) | outcome (CASKI) | Potency (Es-2) | Potency (HeLa) | Potency (Hek293T) | Potency (JEG-3)

C[C@@H]1O[C@@H](O[C@H]2[C@H](O[C@H]3[C@H](O[C@H]4CC[C@@]5(C)C(CC[C@]6(C)C5CC=C5[C@@H]7CC(C)(C)C[C@@H](O)[C@]7(C)CC[C@]56C)[C@@]4(C)CO)O[C@H](C(=O)O)[C@@H](O)[C@@H]3O)O[C@H](CO)[C@H](O)[C@@H]2O)[C@H](O)[C@H](O)[C@H]1O (stereo not given in full)
inactive: max response (CRL-7250) 3.95% | max response (HEK293) -3.77% | outcome (HaCat [1]) | outcome (KB-3-1) | outcome (NIH3T3 [2]) | outcome (HACAT [3]) inactive [at 9.27 µM] | outcome (NIH3T3 [4]) inactive [at 9.27 µM] | activity change, negative = cytotoxicity (C33A) -1.56% [at 11.6 µM] | activity change, negative = cytotoxicity (CAOV3) 6.93% [at 11.6 µM] | activity change, negative = cytotoxicity (CASKI) 9.29% [at 11.6 µM] | activity change, negative = cytotoxicity (Es-2) 0.369% [at 11.6 µM] | activity change, negative = cytotoxicity (HeLa) 7.52% [at 11.6 µM] | activity change, negative = cytotoxicity (Hek293T) -1.54% [at 11.6 µM] | activity change, negative = cytotoxicity (JEG-3) 7.46% [at 11.6 µM]

CCCC1=CC2=C(CO1)C(=O)C(C)(O)C(OC(=O)c1c(C)cc(OC)cc1O)C2 (stereo not given)
inactive: max response (CRL-7250) -6.12% | max response (HEK293) -3.53% | outcome (HaCat [1]) | outcome (KB-3-1) | outcome (NIH3T3 [2]) | outcome (HACAT [3]) inactive [at 17.4 µM] | outcome (NIH3T3 [4]) inactive [at 17.4 µM] | Potency (C33A) | Potency (CAOV3) | outcome (CASKI) | Potency (Es-2) | Potency (HeLa) | Potency (Hek293T) | Potency (JEG-3)

COC(=O)C(CC1(O)c2ccccc2N2C(=O)C(CC(C)C)NC21)n1cnc2ccccc2c1=O (stereo not given)
inactive: outcome (CRL-7250) | max response (HEK293) -5.33% | outcome (HaCat [1]) | outcome (KB-3-1) | outcome (NIH3T3 [2]) | outcome (HACAT [3]) inactive [at 17.4 µM] | outcome (NIH3T3 [4]) inactive [at 17.4 µM] | Potency (C33A) | Potency (CAOV3) | outcome (CASKI) | Potency (Es-2) | Potency (HeLa) | Potency (Hek293T) | Potency (JEG-3)

CC(C)(O)C1CC=C(C(=O)OC[C@H]2O[C@@H](Oc3cc(C(=O)O)cc(O)c3O)[C@H](O)[C@@H](O)[C@@H]2O)CC1 (stereo not given in full)
inactive: max response (CRL-7250) 1.76% | max response (HEK293) 3.21% | outcome (HaCat [1]) | outcome (KB-3-1) | outcome (NIH3T3 [2]) | outcome (HACAT [3]) inactive [at 17.4 µM] | outcome (NIH3T3 [4]) inactive [at 17.4 µM] | Potency (C33A) | Potency (CAOV3) | outcome (CASKI) | Potency (Es-2) | Potency (HeLa) | Potency (Hek293T) | Potency (JEG-3)

CC1(C)CC[C@]2(C(=O)O[C@@H]3O[C@H](CO)[C@@H](O)[C@H](O)[C@H]3O)CC[C@]3(C)C(=CCC4[C@@]5(C)CC[C@H](O[C@@H]6O[C@H](C(=O)O)[C@@H](O)[C@H](O)[C@H]6OC6OC(CO)C(O)C(O)C6O)C(C)(C)C5CC[C@]43C)[C@@H]2C1 (stereo not given in full)
inactive: max response (CRL-7250) 3.56% | max response (HEK293) -12.1% | outcome (HaCat [1]) | outcome (KB-3-1) | outcome (NIH3T3 [2]) | outcome (HACAT [3]) inactive [at 9.27 µM] | outcome (NIH3T3 [4]) inactive [at 9.27 µM] | activity change, negative = cytotoxicity (C33A) 0.935% [at 11.6 µM] | activity change, negative = cytotoxicity (CAOV3) 8.5% [at 11.6 µM] | activity change, negative = cytotoxicity (CASKI) 2.93% [at 11.6 µM] | activity change, negative = cytotoxicity (Es-2) 5.59% [at 11.6 µM] | activity change, negative = cytotoxicity (HeLa) 8.29% [at 11.6 µM] | activity change, negative = cytotoxicity (Hek293T) 25.2% [at 11.6 µM] | activity change, negative = cytotoxicity (JEG-3) 4.48% [at 11.6 µM]

CC1(C)CC(NC(=O)C(=O)Nc2ccc(Cl)cc2)CC(C)(C)N1
inactive: max response (CRL-7250) -5.64% | max response (HEK293) -2.65% | outcome (HaCat [1]) | max response (KB-3-1) 4.82% | outcome (NIH3T3 [2]) | outcome (HACAT [3]) | outcome (NIH3T3 [4]) | Potency (C33A) | Potency (CAOV3) | outcome (CASKI) | Potency (Es-2) | Potency (HeLa) | Potency (Hek293T) | Potency (JEG-3)

CC(C)NC(=O)c1ccc(C#Cc2ccncc2)cn1
inactive: max response (CRL-7250) -8.3% | max response (HEK293) -19.1% | outcome (HaCat [1]) | outcome (KB-3-1) | outcome (NIH3T3 [2]) | outcome (HACAT [3]) | outcome (NIH3T3 [4]) | Potency (C33A) | Potency (CAOV3) | outcome (CASKI) | Potency (Es-2) | Potency (HeLa) | Potency (Hek293T) | Potency (JEG-3)

CN1CCCC1Cc1c[nH]c2ccc(CCS(=O)(=O)c3ccccc3)cc12 (stereo not given)
inactive: outcome (CRL-7250) | max response (HEK293) -7.1% | outcome (HaCat [1]) | max response (KB-3-1) 7.71% | outcome (NIH3T3 [2]) | outcome (HACAT [3]) | outcome (NIH3T3 [4]) | Potency (C33A) | Potency (CAOV3) | outcome (CASKI) | Potency (Es-2) | Potency (HeLa) | Potency (Hek293T) | Potency (JEG-3)

CC1(C)C[C@H](O)C[C@@]2(C)[C@H]1[C@H](O)C=C1COC(=O)[C@@]12O
inactive: outcome (CRL-7250) | max response (HEK293) 2.99% | outcome (HaCat [1]) | outcome (KB-3-1) | outcome (NIH3T3 [2]) | outcome (HACAT [3]) | outcome (NIH3T3 [4]) | Potency (C33A) | Potency (CAOV3) | outcome (CASKI) | Potency (Es-2) | Potency (HeLa) | Potency (Hek293T) | Potency (JEG-3)
